Screening data (PubChem BioAssay)
BAZ2B block = qHTS Assay for Inhibitors of BAZ2B | AlphaScreen BAZ2B-H3K14Ac peptide displacement | Potency, µM (top dose mostly 114 µM), for inactives: at the top dose activity change, negative = inhibition, most hits filed as inhibitors | actives 4.4% (n = 360,000) | AID 504333, 2011; also: % is scaled to controls: 0 for no effect and ±100 for the full control effect; nearly all actives have a fitted effect of over 60% in size
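AlphaScreen displacement: compounds (up to 110uM) incubated 30 min at room temperature with a preformed 50 nM BAZ2B/50 nM biotinylated H3K14Ac peptide complex in PBS pH 7.4 with Tween-20. Donor and acceptor beads at 10 ug/mL final added, 20 min light-protected before reading.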
PLK1 PBD inh = qHTS for Inhibitors of PLK1-PDB (polo-like kinase 1 - polo-box domain): Primary Screen. actives 2.8% (n = 360,000). Serine/threonine-protein kinase PLK1 (Homo sapiens), P53350. AID 720504, 2013. Potency, µM, inactives show max response, negative = inhibition, actives largely listed as inhibitors. Plk1 PBD binding of FITC phosphopeptide, fluorescence polarization; also: series mostly up to about 57 µM; % is scaled to controls: 0 for no effect and ±100 for the full control effect; nearly all actives have a fitted effect of over 65% in size
JMJD2A Tudor = qHTS Assay for Inhibitors of JMJD2A-Tudor Domain. Potency, µM (doses to about 114 µM), inactives show at the highest dose activity change, negative = inhibition, most hits filed as inhibitors. AlphaScreen JMJD2A-Tudor / H3K4me3 peptide binding. actives 4.4% (n = 390,000). AID 504339, 2011. Lysine-specific demethylase 4A (Homo sapiens), O75164; also: % is scaled to controls: 0 for no effect and ±100 for the full control effect; nearly all actives have a fitted effect of over 50% in size
HP1b chromo inh = HTS for Inhibitors of HP1-beta Chromodomain Interactions with Methylated Histone Tails; AlphaScreen HP1-beta / biotin-H3K9me3 peptide binding; Potency, µM (highest dose often 114 µM), without a hit: top-dose activity change, negative = inhibition, hits mostly inhibitors; actives 0.56% (n = 390,000); also: nearly all actives have a fitted effect of over 70% in size
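HP1-beta protein (50 nM final) preincubated 30 min at room temperature with biotinylated H3(1-18)K9me3 peptide (50 nM) in PBS pH 7.4, 0.01% Tween-20, then compound added for 30 min. AlphaScreen streptavidin donor/nickel chelate acceptor beads (10 ug/mL final), 30 min dark, luminescence read.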
G9a block = qHTS Assay for Inhibitors of Histone Lysine Methyltransferase G9a. Histone-lysine N-methyltransferase EHMT2 (Homo sapiens), Q96KQ7. G9a H3K9 monomethylation, AlphaScreen, 2 h. Potency, µM (doses to about 102 µM), inactives show at the highest dose activity, negative = inhibition, most hits filed as inhibitors. actives 8.8% (n = 350,000); also: % is scaled to controls: 0 for no effect and ±100 for the full control effect; nearly all actives have a fitted effect of over 75% in size
Target sequence (Q96KQ7 913-1193 limits assumed): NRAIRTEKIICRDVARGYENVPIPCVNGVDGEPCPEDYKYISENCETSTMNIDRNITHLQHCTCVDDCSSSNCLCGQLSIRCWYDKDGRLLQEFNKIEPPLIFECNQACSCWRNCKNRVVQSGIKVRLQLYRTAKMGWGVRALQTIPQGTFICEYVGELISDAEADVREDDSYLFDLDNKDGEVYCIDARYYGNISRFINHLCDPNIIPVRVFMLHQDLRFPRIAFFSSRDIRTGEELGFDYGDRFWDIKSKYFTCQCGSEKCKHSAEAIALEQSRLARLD
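Compounds were preincubated with 20 nM G9a for 15 min, after which biotinylated H3K9 peptide (500 nM) and SAM (20 uM) started a 2 h room-temperature reaction. Monomethylated product was quantified by antibody-based AlphaScreen chemiluminescence.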
VDR inhibitor = Inhibitors of the vitamin D receptor (VDR): qHTS; actives 0.93% (n = 400,000); Potency, µM, without a hit: max response, negative = inhibition, usual class: inhibitors; Vitamin D3 receptor (Homo sapiens), P11473; AID 504847, 2011; VDR-SRC2-3 peptide fluorescence polarization, 2 h; also: % is scaled to controls: 0 for no effect and ±100 for the full control effect
Target sequence (P11473 whole entry, looked up): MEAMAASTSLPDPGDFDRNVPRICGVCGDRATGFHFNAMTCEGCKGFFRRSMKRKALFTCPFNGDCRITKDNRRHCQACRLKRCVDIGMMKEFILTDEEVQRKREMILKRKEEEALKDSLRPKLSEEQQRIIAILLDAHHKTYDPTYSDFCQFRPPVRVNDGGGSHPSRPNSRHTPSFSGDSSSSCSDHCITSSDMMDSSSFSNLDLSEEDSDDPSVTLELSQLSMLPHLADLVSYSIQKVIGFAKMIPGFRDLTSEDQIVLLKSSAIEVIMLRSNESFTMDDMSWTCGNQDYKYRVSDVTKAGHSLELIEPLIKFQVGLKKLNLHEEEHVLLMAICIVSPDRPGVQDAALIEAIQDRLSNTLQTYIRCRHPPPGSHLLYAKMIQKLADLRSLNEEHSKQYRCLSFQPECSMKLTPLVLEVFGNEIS
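Signal is fluorescence polarization, reporting how far test compounds block the interaction of VDR with the SRC2-3 coregulator peptide after a 2 h room-temperature incubation.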
Numbers without * were called inactive; u = inconclusive; x = no result given; ! = a repeat was not active; [ ] = dose if it differs, or a comment. Compounds with a hit are over-represented: about 11% of the library has one in this group of screens. Calls follow the shape of the dose curve; as a rule, active = well fitted curve in the direction sought with a large enough effect; inconclusive = small, poorly fitted or top-dose-only effect, or another doubt; inactive = no such curve, though single readings can be large; an effect the other way counts as inactive or inconclusive. Potency is read from the fitted curve at half-maximal effect.

SMILES	BAZ2B block	PLK1 PBD inh	JMJD2A Tudor	HP1b chromo inh	G9a block	VDR inhibitor
COc1ccccc1N1CCN(CC(=O)Nc2ccccc2C(=O)NCCc2ccccc2)CC1	-5.3%	-1.0%	-23.2%	24.4%	0.1%[12.7 µM]	-4.7%
CCn1nc(C)cc1C(=O)Sc1ccc(Cl)cc1Cl	59.0%	18.9µM*	84.1%	139.8%	107.1%	79.4µM*
O=C(/C=C/c1ccccc1)Nc1ccc2c(c1)C(=O)NC2=O	-6.3%	4.3%	-15.6%	33.5%	-3.1%	-9.1%
COc1ccc(Cn2nnnc2CN(Cc2cc3ccc(C)cc3[nH]c2=O)C2CCCC2)cc1	3.3%	-0.2%	-25.8%	9.8%	35.5µM*	8.5%
Cc1ccc(OCC(=O)N2CCC(N3CCCCCC3)CC2)cc1	56.2µM*	0.5%	6.31µM*	-45.6%	u	-8.2%
Cn1cnc(S(=O)(=O)N2CCCC(C(=O)Nc3cccc(C#N)c3)C2)c1 (stereo not drawn)	-11.9%	x	-7.0%	53.5%	4.8%[59 µM]	4.8%
Cc1ccc(-n2c(C)cc(/C=C3\NC(=O)NC3=O)c2C)c(C)c1	39.8µM*	21.2µM*	35.5µM*	u	u	u
COC(=O)c1c(NC(=S)Nc2ccc(CC(=O)O)cc2)sc(C)c1C	-3.0%	u	-9.9%[57.1 µM]	-1.9%	8.91µM*	-3.4%
COc1cc(C2c3sc(=O)[nH]c3SC3C(=O)N(c4ccc(Br)cc4)C(=O)C32)ccc1O (stereo not drawn)	u	-19.9%	u	-9.7%	u	-6.7%
O=c1oc(-c2ccc([N+](=O)[O-])cc2)nc2ccc(O)cc12	u	-19.3%	u	-10.9%	39.8µM*	-20.6%
CCOc1ccc(NC(=O)C2CCN(S(=O)(=O)c3ccc4c(c3)NC(=O)C(C)S4)CC2)cc1 (stereo not drawn)	-11.8%	0.5%	-2.4%	31.2%	x	8.2%
Cc1ccc(-n2ncc3c2CC(C)(C)CC3NC(=O)CCc2ccc(=O)[nH]n2)cc1 (stereo not drawn)	-18.5%	-9.1%	-3.8%	45.3%	2.4%	6.6%
Cc1c(NC(=O)COC(=O)COc2ccc(Nc3ccccc3)cc2)c(=O)n(-c2ccccc2)n1C	u	-9.1%	-30.5%	-9.8%	50.1µM*	-12.8%
O=C(NCCSc1c(-c2ccc(Cl)cc2)[nH]c2ccccc12)c1ccc(S(=O)(=O)N2CCOCC2)cc1	-2.8%	x	-19.5%	24.6%	-3.6%[59 µM]	2.1%
CCOc1ccccc1NC(=S)Nc1ccccc1F	8.7%	-6.2%	-8.6%	20.1%	12.6%[59 µM]	1.5%
S=C(NCC1CCCO1)Nc1ccc(Cl)c(Cl)c1 (stereo not drawn)	-18.1%	11.9µM*	u	40.0%	-6.9%	u
CC(C)c1ccc(NC(=O)Cn2cc(S(=O)(=O)N3CCN(c4ccccc4F)CC3)c3ccccc3c2=O)cc1	-8.2%	x	-21.2%	3.2%	-9.1%[59 µM]	-6.5%
Cc1cc2ccccc2n1-c1ccc(C(=O)N2CCC(C(=O)NCc3ccc(F)cc3)CC2)s1	u	x	-33.1%	32.0%	-50.5%[59 µM]	4.8%
Cc1cc(C)cc(NC(=O)C2CCCN(C(=O)c3cnn(-c4ccccc4)c3-n3cccc3)C2)c1 (stereo not drawn)	-22.4%	x	-22.5%	17.3%	-2.0%[59 µM]	11.5%
O=C1NC(=O)N(Cc2ccccc2F)C1=O	-37.2%	-23.9%	-13.8%	11.7%	22.4µM*	-9.8%
C=C1CC[C@H](O)C/C1=C/C=C1\CCC[C@]2(C)[C@@H]([C@H](C)/C=C/[C@H](C)C(C)C)CC[C@@H]12	-26.2%	-21.8%	u	4.4%	14.1µM*	-23.4%
Cc1ccc(-c2nc3c(c(SCC(=O)Nc4ccccc4Cl)n2)Cc2c(CO)cnc(C)c2O3)cc1	-1.1%	x	11.7%	35.3%	4.9%[59 µM]	0.1%
COc1cccc(/C=C2/C(=O)NN(c3ccc(Br)cc3)C2=O)c1O	u	7.52µM*	u	-20.7%	x	u
Cc1ccc(Cn2c(C)c(CNCC(C)c3ccccc3)c(C(=O)O)c2C)cc1 (stereo not drawn)	u	x	-30.5%	9.7%	-3.7%[59 µM]	13.1%
CC(=O)C1CCC2C3CC=C4CC(SC(=N)N)CCC4(C)C3CCC12C (stereo not drawn)	x	-5.4%	-32.6%	3.2%	x	-11.5%
SMILES	BAZ2B block	PLK1 PBD inh	JMJD2A Tudor	HP1b chromo inh	G9a block	VDR inhibitor
O=C(Cn1c(=O)oc2ccccc21)NCc1cccc(Cl)c1	-0.3%	x	2.2%	30.7%	3.0%[59 µM]	-5.8%
c1ccc(-c2nn[nH]n2)c(Nc2cccc3c2CCCC3)c1	x	x	x	x	x	39.8µM*
Cc1ccc(C(=O)N/N=C/c2nc3ccccc3n2C)cc1	u	-14.2%	63.1µM*	46.7%	32.5%[12.7 µM]	-4.5%
NNC(=O)CN1CCCc2ccccc21	-18.7%	u	3.0%[11.4 µM]	-12.3%	2.7%	7.1%
O=C(NC(=S)N1CCc2ccccc21)c1ccccc1	u	-16.8%	u	-15.3%	44.7µM*	3.0%
CN(C1CCCCC1)S(=O)(=O)c1cccc(C#N)c1	-3.3%	23.8µM*	-19.7%	-20.3%	-43.7%	-5.8%
Cc1ccc(NS(=O)(=O)c2ccc(OCC(=O)NCC3CCCO3)cc2)cc1 (stereo not drawn)	5.1%	29.9µM*	50.1µM*	-4.8%	6.0%	-4.9%
COc1cc(NC(=O)C(=O)NCCN2CCNCC2)c(OC)cc1Cl	u	-14.2%	-19.4%	29.9%	16.1%[59 µM]	-6.0%
CN(C)c1ccc(C(CNS(=O)(=O)c2ccc(F)c(F)c2)c2c[nH]c3ccccc23)cc1 (stereo not drawn)	22.4µM*	-2.6%	22.4µM*	31.6µM*	39.8µM*	-18.7%
O=C(Cc1ccccc1)NNC(=S)Nc1ccccc1	-0.3%	-13.4%	-3.5%	37.6%	u	-3.6%
CCOC(=O)c1cnc2c(Cl)c(Cl)ccc2c1Nc1ccc(N(C)C)cc1	-30.0%	x	u	1.3%	u	-20.1%
O=C1OC(Nc2ccc(F)c([N+](=O)[O-])c2)c2ccccc21 (stereo not drawn)	-31.8%	-2.8%	-6.5%	22.3%	-33.7%	u
Cc1cc(C)n(CC(=O)Nc2cc(F)ccc2F)c(=O)c1C#N	-12.2%	x	-11.3%	18.4%	-0.2%[59 µM]	3.4%
COC(=O)CN1C(=O)[C@H]2[C@@H](c3ccc(C)o3)N3C(=O)CN(CC4CC4)C(=O)[C@@]3(C)[C@H]2C1=O	-6.4%	-12.1%	-29.3%	43.6%	50.1µM*	-4.4%
Oc1ccc2ccccc2c1-c1sc(Nc2ccccc2)n[n+]1-c1ccc(F)cc1	u	-20.0%	u	20.6%	39.8µM*	-8.3%
CCCC(C)C(=O)OCC(=O)Nc1ccc(Br)cc1 (stereo not drawn)	4.2%	x	x	x	31.6µM*	x
